D2 PAM-1 = D2 dopamine receptor (human) potentiation | HEK293 T-REx D2, calcium flux, EC20 dopamine potentiation | potentiation, % at 10 µM | 0.34% of 340,000 active | AID 485347;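 active = potentiation over 3 SD above the plate norm, cut at about 30% in these data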; note: 0% is about no effect
Target sequence (P14416 whole entry, looked up): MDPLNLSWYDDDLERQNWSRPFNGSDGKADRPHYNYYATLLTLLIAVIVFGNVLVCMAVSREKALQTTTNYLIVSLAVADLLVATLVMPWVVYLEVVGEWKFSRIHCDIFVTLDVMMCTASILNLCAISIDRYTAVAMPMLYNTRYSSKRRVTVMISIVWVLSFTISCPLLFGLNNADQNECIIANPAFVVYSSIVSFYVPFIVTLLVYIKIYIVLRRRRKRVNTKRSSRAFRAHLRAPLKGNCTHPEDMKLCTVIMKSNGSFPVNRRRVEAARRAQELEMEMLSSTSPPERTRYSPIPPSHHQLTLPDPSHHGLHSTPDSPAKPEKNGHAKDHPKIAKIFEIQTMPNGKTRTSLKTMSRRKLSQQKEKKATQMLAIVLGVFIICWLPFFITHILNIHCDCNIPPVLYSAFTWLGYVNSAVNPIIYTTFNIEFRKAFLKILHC
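Primary screen. Calcium kinetics in induced HEK293 T-REx D2 cells: compound pre-addition 180 s, EC20 dopamine, 180 s more.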
D2 PAM-2 = potentiates the human D2 dopamine receptor allosterically. P14416. DiscoveRx D2 beta-arrestin cells, luminescence, 90 min; 100% = 57 uM dopamine signal. potentiation, % (concentration not given with the values). 0.23% of 360,000 active; in the data active = potentiation above about 50%; inconclusive = mostly about 30% to 49%
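PathHunter D2 cells, attached overnight at 37 deg C, received compound in DMSO plus dopamine at EC20 (50 nM final) for 90 min at 37 deg C. Beta-arrestin recruitment was read as luminescence after 1 h with detection reagent at ambient temperature.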
D2 antagonist = antagonizes the human D2 dopamine receptor; P14416; HEK293 TREx D2 cells, calcium flux, dopamine EC80; inhibition, % at 10 µM; 2% of 340,000 active; AID 485344; in the data active = inhibition above about 30%; inactive = below that, where a call was filed; note: 0% is about no effect
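Cells plated overnight at 30 C with tetracycline; no-wash calcium dye, 30–90 min RT; 10 s baseline; compound pinned; 180 s read; EC80 dopamine added; another 180 s read.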
D2 ag-1 = human D2 receptor agonism in beta-arrestin assay; P14416; DiscoveRx PathHunter D2 beta-arrestin, luminescence, 90 min; 100% = 57 uM dopamine signal; activation, % (test concentration not listed); 0.084% of 360,000 active; AID 624465; in the data active = activation above about 40%; inconclusive = between about 15% and that limit
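DiscoveRx PathHunter D2 beta-arrestin cells (2,100/well) attached overnight, then compound-stimulated 90 min at 37 C in HBSS/10 mM HEPES/0.1% Tween-20 buffer; beta-galactosidase complementation read by luminescence after 1 h at ambient temperature. Dopamine 57 uM final (EC100) as control.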
D2 ag-2 = agonists of human D2 dopamine receptor; 0.53% of 340,000 active; HEK293 T-REx D2 cells, calcium flux agonist mode; P14416; activation, % at 2 µM;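 active = activation over 3 SD above normal in the single-dose calcium agonist read, cut at about 30% in these data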; note: 0% is about no effect
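Agonism is scored from calcium flux in a force-coupled, inducible HEK293 cell line expressing D2, read kinetically for 180 s after compound addition against dopamine controls.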
The depositor's hits bear a star; ? = inconclusive; . = no result given. In the library only some 2.4% were active in any assay of this set; here they are far more common.

SMILES	D2 PAM-1	D2 PAM-2	D2 antagonist	D2 ag-1	D2 ag-2
CCCS(=O)(=O)NC(=O)C1(C)CCN(C(=O)COc2ccc(Cl)cc2Cl)C1 (configuration not stated)	.	60*	.	14	.
O=C(Nc1ccc(S(=O)(=O)NC2=NCCCCC2)cc1)c1ccc([N+](=O)[O-])s1	-3	68*	-20	7	0
COc1ccc(C(=O)CCN2CCN(c3ccccc3OC)CC2)cc1	-3	-15	-7	-3	-1
C[N+](C)(C)CCN(Cc1ccc(Cl)cc1)c1ccccn1	6	-4	9	-1	0
CSc1ccc(/C=C/C(=O)OCC(=O)N2CCN(S(=O)(=O)c3ccc(C)cc3C)CC2)cc1	-2	-4	41*	3	0
O=C(CSc1ccccn1)Nc1cccc2ccccc12	34*	11	14	1	0
CC1CC(C)(C)NC(=S)N1CCCC(=O)NCc1ccccc1 (configuration not stated)	9	-1	37*	-1	1
COc1ccc(C2(c3ccc(OC)cc3)NC(=O)N(CC(=O)NCC(C)c3ccccc3)C2=O)cc1 (configuration not stated)	-4	3	68*	-2	5
CCOC(=O)N1CCC(Nc2c(Nc3ccc(C)c(C)c3)c(=O)c2=O)CC1	-26	-18	57*	1	-1
O=C(Nc1cccc(F)c1)c1ccc2c(c1)OCO2	.	-16	31*	-1	5
Cc1ccc2c(c1)N(CC(=O)NCCc1c[nH]c3ccccc13)C(=O)CO2	60*	-2	12	-1	1
CCOC(=O)c1c(SCC(=O)Nc2nc(C)cs2)nc(=O)[nH]c1C	4	-4	32*	-3	0
CCC1(c2ccc(Cl)cc2)NC(=O)N(Cc2ccc(C(=O)OC)cc2)C1=O (configuration not stated)	35*	7	4	1	2
CCOc1ccc(S(=O)(=O)N2CCN(S(=O)(=O)c3ccc(C(C)=O)cc3)CC2)cc1	8	-2	36*	-6	0
CCOc1ccccc1NC(=O)CSc1ccc2nc(-c3ccccc3)cn2n1	2	.	.	.	.
CCOC(=O)c1cnn(CCOC(=O)c2ccc(F)cc2)c1NC(=O)c1ccc(F)cc1	-1	3	-5	1	0
Clc1ccc(-c2csc(N/N=C/c3ccc4c(c3)OCO4)n2)cc1	4	6	35*	0	0
O=C(Nc1cccc(-n2cnnn2)c1)c1ccc(C(F)(F)F)cc1	-17	-16	57*	-2	0
Cc1ccc(CNC(=O)c2oc3ccc(S(=O)(=O)N4CCC5(CC4)OCCO5)cc3c2C)cc1	-9	17	.	2	.
CCCc1nnc(NC(=O)CCC(=O)N2CCN(CCOc3ccc(C)cc3)CC2)s1	11	3	-2	0	-2
CCCN1C2CCCC1CC(NC(=S)Nc1ccc(OC)cc1)C2 (configuration not stated)	-4	-7	-10	-19	0
O=C(NCCCN1CCCC1=O)c1cccc(S(=O)(=O)N2CCCCC2)c1	3	-1	38*	8	0
CCOc1ccccc1N(C)C(=O)C1CCCN(c2ncnc3onc(-c4ccc(F)cc4)c23)C1 (configuration not stated)	-7	.	.	.	-1
Cc1cc(C)n(-c2nc3ccccc3n3nnnc23)n1	33*	-2	4	0	-1
CCOC(=O)Nc1ccc2c(CN3CCC(C(=O)OC)CC3)cc(=O)oc2c1	-1	-3	3	1	28
COc1ccc2cc(-c3nnc(Nc4ccccc4)s3)c(=O)oc2c1	-6	.	.	.	-1
CCCN(Cc1cccs1)C(=O)Nc1ccc(Br)cc1F	-25	.	.	.	-1
COc1ccc(-n2c(O)c(/C=N/NS(=O)(=O)c3cc(C)ccc3C)c3ccccc3c2=O)cc1OC	0	-14	27	-2	41*
COCCN(CC(=O)Nc1cccc(C)c1C)C(=O)c1ccc2ccccc2n1	7	-8	25	-2	0
O=S(=O)(NCCc1csc2nc(-c3ccccc3)nn12)c1cc(F)ccc1F	-1	.	.	.	2
